Data taken from PubChem BioAssay.
Results filed as inconclusive are left out. Calls of active or inactive are those of the source.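 The calls were made as follows, unless noted: active = growth inhibition above 25% in both replicates, a cutoff set 3 SD above the mean; inconclusive = above 25% in only one replicate; inactive = the rest.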

How the values were obtained:
[1] = Her2 expression decrease, cell viability multiplex – SKBR3 breast tumor cells, AlphaScreen, ATP viability, primary screen (AID 461;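 active = Her2 level under about 52% in both replicate screens, with viability over 70% of control, limit read from the data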;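 as to Her2 level: lower value means less Her2 protein in the cells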;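 as to viability: percent of carrier control wells set as 100% viability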); details: SKBR3 Her2 protein level, 18-24 h, measured here: SKBR3 viability, ATP luminescence, at 10 µM
[2] = target: Receptor tyrosine-protein kinase erbB-2 (Homo sapiens) (UniProt P04626); experiment: as above; details: 18-24 h, at 10 µM, stronger effect = lower value
[3] = reduced viability of SK-BR-3 breast cancer cells – cell-based, 24 h, human, pilot screen (AID 572;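 active = viability at or below 10% of carrier control in both of two separate runs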;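 also: compound exposure lasted between 18 and 24 h rather than exactly 24 h; 100% = carrier-treated control wells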); details: SK-BR-3 viability, CellTiter-Glo luminescence, at 10 µM, stronger effect = lower value
[4] = HUVEC growth inhibition – cell-based, human, primary screen (AID 575;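 active = viability at or below 30% in both replicate assays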;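 also: 100% = median of untreated cell wells with 0.1% DMSO on each plate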); details: HUVEC proliferation, CellTiter-Glo luminescence, 72 h; at 10 µM; stronger effect = lower value
[5] = H69AR cell proliferation blockers – human, duplicate replicates, primary screen (AID 580;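 active = viability at or under a set limit in both replicates, limit being median viability minus 3 SD, cut at about 48% in these data, passing the limit was not always enough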;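 also: 100% = mean luminescence of untreated wells and 0% = no signal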); details: H69AR lung tumor cells viability, ATP luminescence, 72 h; at 10 µM; stronger effect = lower value
[6] = MRP1 drug-resistance reversers in H69AR cells – cell-based, doxorubicin co-treatment, pilot screen (AID 601;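 active = viability loss from added drug above about 55%, and viability with drug at most 40%, in both replicates, limit read from the data, passing the limit was not always enough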); details: CellTiter-Glo, 72 h, at 10 µM; for differential viability (reversal): stronger effect = higher value
[7] = yeast transport mutant growth inhibition pilot in 384-well plates, post-Golgi transport modulator project (AID 636; in the data active = inhibition above about 31%); details: absorbance 615 nm, about 18 h, stronger effect = higher value
[8] = growth suppression of yeast trafficking mutant, preliminary HTS, modulators of trafficking downstream of Golgi apparatus project, 1536-format plate, OD 615 nm (AID 637; in the data active = inhibition above about 30%); details: yeast transport mutant growth, absorbance 615 nm, 18 h; stronger effect = higher value
[9] = S. cerevisiae growth inhibition in permissive medium (OD615), pilot counter-assay for S. cerevisiae lifespan shortening project, permissive growth control (AID 705); details: OD615, 24 h, at 10 µM, stronger effect = higher value
[10] = S. cerevisiae growth inhibition in restrictive medium, OD615, pilot screen, restrictive growth control, yeast lifespan reduction project (AID 706;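 active = growth inhibition above a set limit, 3 SD over mean compound inhibition, in both replicates, cut at about 43% in these data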;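 also: modified DeaD lifespan yeast strain shifted to restrictive glucose medium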); details: OD615, 48 h, at 10 µM, stronger effect = higher value
[11] = doxorubicin toxicity protection in MRP-1 cells – H69AR cells, CellTiter-Glo, duplicate, MRP-1 activator project, pilot screen (AID 807;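 active = viability increase at or above a cutoff of the median across tested compounds plus 3 SD, cut at about 8.5% in these data, passing the limit was not always enough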;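 also: compound pretreatment 18-22 h then 72 h combined with doxorubicin; 0% = doxorubicin alone and 100% = vehicle without doxorubicin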); details: H69AR viability with doxorubicin, CellTiter-Glo luminescence; at 10 µM; stronger effect = higher value
[12] = viability of HCT116 without oncogenic beta-catenin – human colon tumor cells, pilot screen (AID 823;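 active = cell viability at or below a set limit in both duplicate runs, the limit being the all-compound median minus 4 SD, cut at about 23% in these data, passing the limit was not always enough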;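 also: 0% = wells killed by 20 µM Hyamine and 100% = untreated DMSO cell wells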); details: HCT116 beta-catenin knockout viability, CellTiter-Glo, 60 h; at 10 µM; stronger effect = lower value
[13] = viability of PTEN-null HCT116 cells – cell-based, HCT116 clonal line, CellTiter-Glo, pilot screen (AID 824;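 active = viability at or below 27.92% in each of two runs, the all-compound median minus 4 SD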;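 also: 0% = 20 µM Hyamine control and 100% = vehicle cell control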); details: HCT116 PTEN-deleted viability, 60 h, at 10 µM, stronger effect = lower value
[14] = RAM pathway blockade in budding yeast – dse1pr::URA3 reporter, 5-FOA selection, pilot screen (AID 869;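 active = inhibition over a set limit, the all-compound mean plus 3 SD, in both replicate runs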;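 also: 0% = DMSO wells with no growth and 100% = 10 µM 1-NA-PP1 with full growth; RAM network block rescues cells from 5-FOA so hits raise OD615 growth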); details: S. cerevisiae dse1pr::URA3 5-FOA growth, OD615, 2 d; at 10 µM; stronger effect = higher value; strain carries analog-sensitive mutant Cbk1 kinase
[15] = RAM signaling pathway blockade in yeast – S. cerevisiae, Pdr1DBD-CYC8 efflux-inhibited sensitized strain, primary screen (AID 1298;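 active = RAM network inhibition above 8.4% in each of two replicates, 3 SD over the compound average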;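 also: 0% = DMSO untreated cells without growth and 100% = 10 µM 1-NA-PP1 full growth; higher means more yeast growth rescued from 5-FOA killing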); details: S. cerevisiae cbk1-as DSE1-URA3 strain, 5-FOA growth OD615, 2 d; at 50 µM; stronger effect = higher value
[16] = H69AR cells + 2 uM doxorubicin, measured here: viability with 2 uM doxorubicin, stronger effect = lower value
[17] = H69AR cells, compound alone cytotoxicity

Sequence of Receptor tyrosine-protein kinase erbB-2 (Homo sapiens) (P04626 whole entry, looked up): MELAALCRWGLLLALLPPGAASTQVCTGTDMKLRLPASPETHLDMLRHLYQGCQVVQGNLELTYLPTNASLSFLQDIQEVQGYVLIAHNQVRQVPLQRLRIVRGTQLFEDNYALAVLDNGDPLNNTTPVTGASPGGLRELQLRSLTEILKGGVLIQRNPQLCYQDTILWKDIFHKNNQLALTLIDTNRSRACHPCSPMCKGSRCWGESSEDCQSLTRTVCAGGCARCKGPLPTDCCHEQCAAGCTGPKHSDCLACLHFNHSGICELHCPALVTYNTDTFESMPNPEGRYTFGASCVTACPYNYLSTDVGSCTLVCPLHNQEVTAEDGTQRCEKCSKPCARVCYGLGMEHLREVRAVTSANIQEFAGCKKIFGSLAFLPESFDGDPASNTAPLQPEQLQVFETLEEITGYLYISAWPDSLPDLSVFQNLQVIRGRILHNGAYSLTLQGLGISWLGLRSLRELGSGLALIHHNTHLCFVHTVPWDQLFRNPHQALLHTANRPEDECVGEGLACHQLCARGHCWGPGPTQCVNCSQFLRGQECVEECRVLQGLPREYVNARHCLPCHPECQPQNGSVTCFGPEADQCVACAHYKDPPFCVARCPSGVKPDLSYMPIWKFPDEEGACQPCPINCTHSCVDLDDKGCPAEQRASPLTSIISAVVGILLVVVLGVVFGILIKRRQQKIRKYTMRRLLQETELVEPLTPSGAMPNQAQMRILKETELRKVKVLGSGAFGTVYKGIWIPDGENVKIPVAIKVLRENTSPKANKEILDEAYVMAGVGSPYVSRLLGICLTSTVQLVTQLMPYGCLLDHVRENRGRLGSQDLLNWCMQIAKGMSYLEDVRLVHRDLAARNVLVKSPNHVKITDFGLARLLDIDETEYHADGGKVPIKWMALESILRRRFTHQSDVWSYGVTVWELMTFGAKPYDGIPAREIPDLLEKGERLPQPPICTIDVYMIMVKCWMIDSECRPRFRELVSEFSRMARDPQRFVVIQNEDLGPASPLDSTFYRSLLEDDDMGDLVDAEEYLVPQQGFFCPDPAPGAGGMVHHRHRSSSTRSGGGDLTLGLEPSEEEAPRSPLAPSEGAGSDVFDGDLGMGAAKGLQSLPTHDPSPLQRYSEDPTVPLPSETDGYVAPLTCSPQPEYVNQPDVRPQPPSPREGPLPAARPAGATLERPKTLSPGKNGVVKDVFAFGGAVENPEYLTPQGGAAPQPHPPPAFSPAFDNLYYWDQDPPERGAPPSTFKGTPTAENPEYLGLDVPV

CC1NC2(C(=O)N(Cc3ccccc3)c3ccccc32)C2C(=O)N(c3ccccc3)C(=O)C12 (stereo not drawn)
120%: viability [1]
93.5%: viability [6, 17]
92.9%: viability [6, 16]
inactive: Her2 level [2] 100% | viability [3] 120% | viability [4] 95.5% | viability [5] 93.5% | differential viability (reversal) ([6]; H69AR cells + 2 uM doxorubicin) 0.575% | inhibition [7] -4.13% | inhibition [8] 1% | growth inhibition [9] -5.06% | growth inhibition [10] -14.4% | viability increase [11] 1.77% | viability [12] 97.1% | viability [13] 104% | inhibition [14] 0.29% | RAM network inhibition [15] 3.53%

CC(C)Sc1nc2c(c(=O)n1-c1ccc(F)cc1)SCC2
88.5%: viability [6, 17]
114%: viability [1]
81.1%: viability [6, 16]
inactive: Her2 level [2] 124% | viability [3] 114% | viability [4] 87.6% | viability [5] 88.5% | differential viability (reversal) ([6]; H69AR cells + 2 uM doxorubicin) 7.33% | inhibition [7] -4.27% | inhibition [8] -4.35% | growth inhibition [9] -4.45% | growth inhibition [10] -19.7% | viability increase [11] -2.6% | viability [12] 84.6% | viability [13] 87.1% | inhibition [14] 0.61% | RAM network inhibition [15] 7.83%

CC(NC(=O)C1CC1)C(c1cccs1)N1CCN(c2ccccc2)CC1 (stereo not drawn)
95.5%: viability [1]
inactive: Her2 level [2] 96% | viability [3] 95.5% | viability [4] 105% | viability [5] 89.5% | differential viability (reversal) ([6]; H69AR cells + 2 uM doxorubicin) -4.32% | inhibition [7] -4.13% | inhibition [8] -5.57% | growth inhibition [9] -6.42% | growth inhibition [10] 6.87% | viability increase [11] 0.65% | viability [12] 92% | viability [13] 93.2% | inhibition [14] 2.08% | RAM network inhibition [15] -0.26%
93.8%: viability [6, 16]
89.5%: viability [6, 17]

CCOC(=O)C1CCN(Cc2ccc(OC)c(C)c2OC)CC1
88.5%: viability [1]
inactive: Her2 level [2] 97.5% | viability [3] 88.5% | viability [4] 108% | viability [5] 86.9% | differential viability (reversal) ([6]; H69AR cells + 2 uM doxorubicin) 3.22% | inhibition [7] -2.4% | inhibition [8] -7.1% | growth inhibition [9] -2.98% | growth inhibition [10] 2.96% | viability increase [11] -4.57% | viability [12] 78.3% | viability [13] 80.3% | inhibition [14] 1.16% | RAM network inhibition [15] 1.41%
83.7%: viability [6, 16]
86.9%: viability [6, 17]

CCOC(=O)N1CCN(C(=O)c2c(-c3ccccc3)noc2C)CC1
95.2%: viability [6, 17]
78%: viability [1]
89.5%: viability [6, 16]
inactive: Her2 level [2] 104% | viability [3] 78% | viability [4] 96.6% | viability [5] 95.2% | differential viability (reversal) ([6]; H69AR cells + 2 uM doxorubicin) 5.67% | inhibition [7] -6.67% | inhibition [8] -2.5% | growth inhibition [9] -9.5% | growth inhibition [10] -0.595% | viability increase [11] -2.25% | viability [12] 104% | viability [13] 87.6% | inhibition [14] 3% | RAM network inhibition [15] 4.25%

CCOc1ccc(N(CC(=O)Nc2ccc(F)c(F)c2)S(=O)(=O)c2c(C)noc2C)cc1
65.8%: viability [6, 17]
83.5%: viability [1]
inactive: Her2 level [2] 80% | viability [3] 83.5% | viability [4] 54% | viability [5] 65.8% | differential viability (reversal) ([6]; H69AR cells + 2 uM doxorubicin) 1.49% | inhibition [7] -4.4% | inhibition [8] -1.31% | growth inhibition [9] -11.3% | growth inhibition [10] -9.45% | viability increase [11] -3.6% | viability [12] 93% | viability [13] 88.7% | inhibition [14] 2.33% | RAM network inhibition [15] 4.77%
64.3%: viability [6, 16]

COC(=O)C1=C(C)NC(C)=C(C(=O)OC)C1C1CC=CCC1 (stereo not drawn)
85%: viability [1]
100%: viability [6, 17]
inactive: Her2 level [2] 90.5% | viability [3] 85% | viability [4] 75.4% | viability [5] 100% | differential viability (reversal) ([6]; H69AR cells + 2 uM doxorubicin) 23.3% | inhibition [7] -0.91% | inhibition [8] 6.89% | growth inhibition [9] -3.42% | growth inhibition [10] -21.7% | viability increase [11] -4.18% | viability [12] 90.4% | viability [13] 87.1% | inhibition [14] 2.73% | RAM network inhibition [15] 8.09%
77.1%: viability [6, 16]

COC(=O)CSc1nnc(-c2ccncc2)o1
inactive: Her2 level [2] 127% | viability [3] 116% | viability [4] 105% | viability [5] 95% | differential viability (reversal) ([6]; H69AR cells + 2 uM doxorubicin) 7.96% | inhibition [7] -3.25% | inhibition [8] -7.33% | growth inhibition [9] -2.71% | growth inhibition [10] -17.9% | viability increase [11] -2.71% | viability [12] 93.2% | viability [13] 94.2% | inhibition [14] 0.9% | RAM network inhibition [15] 0.67%
87%: viability [6, 16]
116%: viability [1]
95%: viability [6, 17]

COc1cccc(C(=O)OCn2nnc3ccccc3c2=O)c1OC
inactive: Her2 level [2] 102% | viability [3] 85.5% | viability [4] 97.7% | viability [5] 86.9% | differential viability (reversal) ([6]; H69AR cells + 2 uM doxorubicin) -22% | inhibition [7] -2.67% | inhibition [8] -3.67% | growth inhibition [9] 8.45% | growth inhibition [10] 5.07% | viability increase [11] 0.09% | viability [12] 96.5% | viability [13] 99.9% | inhibition [14] 2.57% | RAM network inhibition [15] -0.62%
86.9%: viability [6, 17]
109%: viability [6, 16]
85.5%: viability [1]
